Drawing on PubChem BioAssay (NCATS), this text covers Potency and activity change, positive = activation for 28 molecules.

Values without a mark were called inactive. A call without a number means that no potency is given here. Activity calls are given as the source filed them. Calls come from the whole dose curve; as a rule, active = well fitted activation curve with a large enough effect; inconclusive = small, poorly fitted or top-dose-only effect; inactive = no such curve, though single readings can be large or run the other way.
Potency is the fitted concentration of half-maximal effect.

The experiment deals with Cytochrome P450 3A4 (Homo sapiens) (UniProt P08684). Description: qHTS Assay for Activators of Cytochrome P450 3A4 (AID 885). Note: nearly all actives have a fitted effect of over 65% in size. The settings on record: recombinant CYP3A4, Luciferin-PPXE luminescence, 60 min; series mostly up to 57.1 µM. A digest of the protocol: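 Quantitative HTS format: compounds preincubated with 20nM human CYP3A4 and Luciferin-PPXE substrate at KM, reaction started by NADPH regeneration, stopped after 60 min, luciferase luminescence read 20 min later.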
Sequence of Cytochrome P450 3A4 (Homo sapiens) (P08684 whole entry, looked up): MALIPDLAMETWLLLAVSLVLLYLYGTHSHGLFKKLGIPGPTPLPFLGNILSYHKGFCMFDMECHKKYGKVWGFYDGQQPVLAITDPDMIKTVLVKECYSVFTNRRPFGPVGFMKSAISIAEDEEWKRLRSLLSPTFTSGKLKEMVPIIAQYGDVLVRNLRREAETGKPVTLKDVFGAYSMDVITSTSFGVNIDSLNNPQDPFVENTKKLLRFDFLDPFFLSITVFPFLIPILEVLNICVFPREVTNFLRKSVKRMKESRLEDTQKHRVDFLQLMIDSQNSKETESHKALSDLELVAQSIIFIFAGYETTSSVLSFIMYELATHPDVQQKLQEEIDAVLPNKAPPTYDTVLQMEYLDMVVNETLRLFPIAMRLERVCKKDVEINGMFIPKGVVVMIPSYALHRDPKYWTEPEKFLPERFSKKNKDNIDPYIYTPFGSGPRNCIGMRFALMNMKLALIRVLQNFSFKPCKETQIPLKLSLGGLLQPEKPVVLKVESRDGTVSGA
With `CC(=O)Oc1ccc2c(c1)CCC1C2CC[C@]2(C)C(OC(C)=O)CCC12` (stereo partly drawn), the Potency entry is “inactive”. With `CC(=O)c1c(O)c(C)c(O)c2c1OC1=CC(=O)C(C(C)=O)C(=O)C12C` (stereo not drawn), the Potency result is “inactive”. Same read-out and setting: to `COC(=O)[C@@H]1C[C@@]2(O)[C@H](O)[C@H](O)[C@H](O)C[C@H]2N1Cc1cccnc1` belongs “inactive”; to `C[C@]12CC[C@@H]3C(=CCc4cc(O)ccc43)[C@@H]1CCC2=O`, “inactive”; to `CCCCCCCC/C=C\CCCCCCCC(N)=O`, “inactive”.

As to `CC1(C)C2(Cl)C(Cl)C(Cl)C(Cl)(C(Cl)Cl)C1(Cl)C2Cl` (stereo not drawn), the Potency result was “inactive”. Take `COC(=O)[C@H]1[C@H](c2ccccc2)C(=O)[C@@]2(O)c3ccccc3O[C@@]12c1ccccc1`: the activity change, positive = activation was -48.2% [at 11.4 µM]. Regarding `O=C(OCC1CO1)C1CCCCC1C(=O)OCC1CO1` (stereo not drawn), the Potency entry is “inactive”. On the same count and under the same terms, for `COc1cc2ccc(=O)oc2c2ccoc12` the value was “inactive”; for `CC(=O)[C@@H]1CC[C@@H]2[C@@H]3CCC4=CC(=O)CC[C@@]4(C)[C@H]3CC[C@]21C`, 3.98 µM (active). The same measure, in the same setting: for `CCCN1[C@H](C(=O)OC)C[C@@H]2CC[C@@H](O)C[C@@H]21` the value was “inactive”.

In the case of `CCC(=O)OC1CCC2C3CCc4cc(O)ccc4C3CC[C@]12C` (stereo partly drawn), the Potency result was “inactive”. Still for that read-out and setting: to `Clc1ccc(C(c2ccc(Cl)cc2)n2cc[n+](C[C@@H](OCc3ccc(Cl)cc3Cl)c3ccc(Cl)cc3Cl)c2)cc1` belongs “inactive”; to `CC(=O)[C@@H]1CC[C@@H]2[C@@H]3CC=C4C[C@H](OS(=O)(=O)O)CC[C@@]4(C)[C@H]3CC[C@]21C`, “inactive”. Still for that read-out and setting: for `C[C@@]12CC[C@@H]3c4ccc(O)cc4C[C@H](CCCCCCCCCS(=O)CCCC(F)(F)C(F)(F)F)[C@H]3[C@@H]1CC[C@@H]2O` (stereo partly drawn) the value was “inactive”. Turning to `CC(=O)[C@]1(O)CC[C@@H]2[C@H]3C[C@@H](C)C4=CC(=O)CC[C@@]4(C)[C@H]3[C@@H](O)C[C@]21C`, the activity change, positive = activation is -33% [at 11.4 µM].

Turning to `O[Si@](CCCN1CCCCC1)(c1ccc(F)cc1)C1CCCCC1`, the Potency result is “inactive”.

Turning to `CCN(CC)c1ccc2c(C)cc(=O)oc2c1`, the Potency entry is “inactive”. Same read-out and setting: for `COC(=O)[C@]1(C)CC[C@@]2(C)CC[C@@]3(C)C4=CCc5c(cc(O)c(O)c5C)[C@]4(C)CC[C@@]3(C)C2C1` (stereo partly drawn) the value was “inactive”; for `COC(=O)CCC(C)C1CCC2C3C(O)C[C@@H]4CC(O)CC[C@@]4(C)C3CC(O)[C@]12C` (stereo partly drawn), “inactive”.

For `COC(=O)[C@@H]1C[C@H]2CC[C@H](O)C[C@H]2N1CC1CC1`, the Potency entry is “inactive”. Still for that read-out and setting: for `O=c1[nH]c(=O)n([C@H]2C[C@H](O)[C@H](CO)O2)cc1/C=C\Br` the value was “inactive”; for `C[C@@H]1Cc2ccccc2N1NC(=O)c1ccc(Cl)c(S(N)=O)c1` (stereo partly drawn), “inactive”; for `COc1cc(C(=O)OC2CC[C@]3(C)C4CCC5[C@]6(O)CC(O)[C@]7(O)C(CN8CC(C)CCC8[C@]7(C)O)[C@]6(O)C[C@@]53O[C@]24O)cc(OC)c1OC` (stereo partly drawn), “inactive”. In the case of `CCCN1[C@@H]2C[C@@H](O)CC[C@@H]2C[C@H]1C(=O)OC`, the Potency entry is “inactive”. Regarding `COC(=O)[C@H]1[C@@H](c2ccccc2)[C@@]2(c3ccccc3)Oc3ccccc3[C@@]1(O)[C@@H]2O`, the activity change, positive = activation was -40.9% [at 11.4 µM]. `CCC(C(=O)C(C)C(O)C(C)CCc1ccc(C)c(O)c1C(=O)O)C1OC(CC)(C2CC[C@@](O)(CC)C(C)O2)CC1C` (stereo partly drawn): the Potency entry was “inactive”.

In the case of `CC(C)c1cccc(O)c(=O)c1`, the Potency entry is “inactive”.
